The source made the active and inactive calls. Unless noted, how the calls were made is not given here.
Assays:
[1] = test system: XIP peptide (Xip251-270) binding; assay: small-molecule binders of XIP peptide, primary screen, biochemical, small-molecule microarray, fluorescence 635/667 nm, 0.1 µg/mL protein (AID 1182); details: fluorescent protein binding, 635 nm, higher = more signal, called active from +8 up or from −8 down
XIP peptide (Xip251-270) = assay: small-molecule binders of XIP peptide, primary screen, biochemical, small-molecule microarray, fluorescence 635/667 nm, 0.5 µg/mL protein (AID 1183); details: small-molecule microarray binding, fluorescence 635 nm; higher = more signal
[2] = Plasmodium falciparum growth inhibition, primary screen, strain 3D7, DAPI fluorescence, 100 nL (AID 1184);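 further: parasites grown inside human red blood cells in medium with human serum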; details: P. falciparum 3D7 growth, 3 d, higher = more signal
[3] = biological target: Homeobox protein Hox-A13 (Mus musculus) (UniProt Q62424); assay: inhibitors of HoxA13-DNA binding, primary screen, biochemical, fluorescence polarization, labeled oligonucleotide (AID 1185); details: 15 min, higher = more signal, called active from +8 up or from −8 down
Chain of Homeobox protein Hox-A13 (Mus musculus) (Q62424 whole entry, looked up): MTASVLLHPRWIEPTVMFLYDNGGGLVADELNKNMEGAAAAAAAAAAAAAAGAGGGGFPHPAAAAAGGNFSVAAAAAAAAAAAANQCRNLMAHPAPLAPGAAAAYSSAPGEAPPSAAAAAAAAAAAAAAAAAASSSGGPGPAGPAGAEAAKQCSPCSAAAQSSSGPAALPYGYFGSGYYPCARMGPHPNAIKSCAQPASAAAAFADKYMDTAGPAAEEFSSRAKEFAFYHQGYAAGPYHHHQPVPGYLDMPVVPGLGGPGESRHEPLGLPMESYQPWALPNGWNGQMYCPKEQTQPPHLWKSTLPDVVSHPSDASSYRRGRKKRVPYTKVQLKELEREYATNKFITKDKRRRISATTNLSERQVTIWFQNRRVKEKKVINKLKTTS

[4] = inhibitors of hydroxyurea-induced Chk1 phosphorylation, primary screen, imaging, HeLa, phospho-Chk1 antibody, percent positive cells (AID 1186); details: hydroxyurea-induced phospho-Chk1 immunofluorescence imaging, higher = more signal
[5] = inhibitors of hydroxyurea-induced Chk1 phosphorylation, primary screen, imaging, HeLa, phospho-Chk1 nuclear intensity (AID 1187); details: hydroxyurea-induced phospho-Chk1 immunofluorescence imaging, higher = more signal

Compound	composite z-score [1]	composite z-score (XIP peptide (Xip251-270))	z-score [2]	z-score [3]	z-score [4]	z-score [5]
O=C1NC(=O)C2C1C=CC(C(O)CCc1ccccc1)N2Nc1ccccn1 (configuration not stated)	0.415 (inactive)	0.932	0.581	-0.354 (inactive)	-0.181 (inactive)	-0.426 (inactive)
CC(C)NC(=O)[C@@]1(Cc2ccccc2I)c2ccccc2C(=O)N(Cc2ccccc2C(F)(F)F)[C@H]1c1ccc(CO)cc1	0.52 (inactive)	0.815	-1.09	-3.19 (inactive)	-0.195 (inactive)	0.0078 (inactive)
C=CCNC(=O)[C@H]1[C@@H]2C(=O)O[C@@H](c3ccccc3)[C@@H](c3ccccc3)N2[C@@H](c2ccc(O)cc2)[C@]12C(=O)N(C(=O)OCCOC)c1ccc(C#CC3(O)CCCCCC3)cc12	1.44 (inactive)	0.842	0.351	-2.42 (inactive)	-0.213 (inactive)	0.382 (inactive)
NC(=O)[C@@H]1[C@H]2C(=O)O[C@H](c3ccccc3)[C@H](c3ccccc3)N2[C@H](c2ccccc2OCCO)[C@@]12C(=O)Nc1ccc(C#CCCO)cc12	0.585 (inactive)	0.588	0.291	-5.7 (inactive)	-0.266 (inactive)	-0.161 (inactive)
[N-]=[N+]=NCc1ccccc1[C@H]1OC(c2ccc(OCCCO)cc2)=N[C@@]1(Cc1ccccc1)C(N)=O	1.78 (inactive)	0.852	-0.676	-3.61 (inactive)	-0.441 (inactive)	-0.189 (inactive)
Cc1ccc(S[C@]2(C(=O)NCCN3CCOCC3)CC(=O)N(C3Cc4ccccc4C3)[C@@H]2c2ccc(CO)cc2)cc1	0.487 (inactive)	0.547	-0.196	-4.63 (inactive)	0.672 (inactive)	1 (inactive)
COC(=O)C(CC#Cc1ccc2c(c1)[C@]1(C(=O)N2)[C@H](c2ccccc2OCCO)N2[C@H](c3ccccc3)[C@H](c3ccccc3)OC(=O)[C@H]2[C@@H]1C(=O)Nc1nc2ccccc2s1)C(=O)OC	1.32 (inactive)	0.727	-2	0.787 (inactive)	-0.0918 (inactive)	-0.269 (inactive)
C=C(CCCC)/C(=C/C[C@H](OC(=O)c1ccncc1)c1ccc(CO)o1)c1cc(C(=O)OC)ccc1OC	0.948 (inactive)	0.71	-0.138	-5.29 (inactive)	-0.52 (inactive)	-1.02 (inactive)
COc1cccc(C)c1NC(=O)O[C@H]1[C@H](OC(=O)Nc2ccccc2)[C@H](OC(=O)Nc2ccccc2)[C@@H](OC)O[C@@H]1CO	1.57 (inactive)	0.401	-1.51	-5.38 (inactive)	-0.0198 (inactive)	0.136 (inactive)
[N-]=[N+]=NCc1ccccc1C[C@]1(C(=O)NCCN2CCOCC2)COC(c2ccc(OCCCO)cc2)=N1	0.0364 (inactive)	0.258	-2.09	-4.71 (inactive)	-0.327 (inactive)	-0.625 (inactive)
O=C1NC(=O)C2C1C=CC(C(O)c1ccc(-c3ccccc3)s1)N2Nc1ccccn1 (configuration not stated)	1.05 (inactive)	0.212	-0.169	-3.88 (inactive)	0.773 (inactive)	-0.264 (inactive)
O=c1c2ccc(Br)cc2nc(-c2ccccc2)n1Cc1cccc(O)c1	0.0521 (inactive)	0.748	-0.772	-3.01 (inactive)	-0.005 (inactive)	-0.24 (inactive)
CCOC(=O)C1=CC[C@@H](c2cccc(Br)c2)N(S(=O)(=O)c2ccc(C)cc2)[C@H]1c1ccc([N+](=O)[O-])cc1	0.422 (inactive)	0.707	-1.92	4.18 (inactive)	0.476 (inactive)	0.508 (inactive)
O=C1CSC(c2cccc([N+](=O)[O-])c2)N1c1ccccc1 (configuration not stated)	0.0504 (inactive)	0.143	0.464	1.07 (inactive)	0.0304 (inactive)	-0.174 (inactive)
O=C1C2C=CC(C(O)c3cccc4ccccc34)N(Nc3ccccc3)C2C(=O)N1c1ccccc1 (configuration not stated)	0.179 (inactive)	0.807	-0.176	-0.231 (inactive)	0.107 (inactive)	-0.294 (inactive)
CN(C)C(=O)[C@]1(Cc2ccccc2N=[N+]=[N-])N=C(c2ccc(OCCCO)cc2)O[C@@H]1c1ccccc1CN=[N+]=[N-]	0.304 (inactive)	0.312	-2.48	-4.68 (inactive)	-0.191 (inactive)	0.269 (inactive)
COC(=O)c1ccc(OC)c(/C=C\CC(CCc2ccccc2)OC(=O)c2ccncc2)c1 (configuration not stated)	-0.661 (inactive)	-0.329	-0.687	-2.52 (inactive)	0.0946 (inactive)	0.459 (inactive)

From PubChem BioAssay
